# Measured values as given in the supplement of paper PMC3334620.
# Over roughly 33,000 sequences, “E-score (-0.5 to 0.5)” has its median near -0.016; the highest 2% begin near 0.31. Many of the other results were omitted from the sample, so the highest values are more common in it than they were.
# Molecular target: Cst6 (UniProt P40535)
# Assay: PBM E-score (8-mer binding enrichment) (E-score (-0.5 to 0.5)); higher = stronger / more preferred TF binding
# Conditions: protein concentration: 200 nM; construct: GST-DNA-binding domain
# Protocol: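 Universal 'all 10-mer' protein binding microarrays (Agilent AMADID 015681) probed with GST-tagged S. cerevisiae TFs (full-length or DBD) made by in vitro transcription/translation (PURExpress), about 100-200 nM. Bound TF was detected with fluorescent anti-GST. Each ungapped 8-mer (which stands for itself and its reverse complement) is scored by the PBM enrichment score (E-score), a modified Wilcoxon-Mann-Whitney statistic from -0.5 to +0.5, computed with the Universal PBM Analysis Suite. Scale: above 0.35 generally sequence-specific binding.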
# Chain of UniProt P40535 (P40535 whole entry): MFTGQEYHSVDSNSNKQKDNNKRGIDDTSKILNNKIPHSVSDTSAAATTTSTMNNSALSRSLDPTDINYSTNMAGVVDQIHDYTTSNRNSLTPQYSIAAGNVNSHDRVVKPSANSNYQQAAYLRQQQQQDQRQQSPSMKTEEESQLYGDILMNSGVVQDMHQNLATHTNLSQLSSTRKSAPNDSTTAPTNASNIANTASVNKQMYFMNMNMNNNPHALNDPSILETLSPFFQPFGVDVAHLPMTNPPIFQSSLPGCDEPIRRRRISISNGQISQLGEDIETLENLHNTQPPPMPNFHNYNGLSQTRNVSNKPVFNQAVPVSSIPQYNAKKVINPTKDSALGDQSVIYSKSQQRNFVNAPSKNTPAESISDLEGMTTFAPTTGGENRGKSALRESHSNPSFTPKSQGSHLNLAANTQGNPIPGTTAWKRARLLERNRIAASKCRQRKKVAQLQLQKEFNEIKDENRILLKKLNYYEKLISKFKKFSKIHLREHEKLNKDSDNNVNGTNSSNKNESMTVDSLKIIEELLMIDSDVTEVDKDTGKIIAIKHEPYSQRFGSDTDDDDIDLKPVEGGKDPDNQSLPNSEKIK
row,Sequence,PBM E-score
1,CATGACTC,0.0297
2,ACGACCGT,-0.238
3,GACGTTAC,0.315
4,CAGCCCAG,-0.383
5,ATGCATCG,-0.00649
6,ACAACCAG,0.0122
7,TCGTATAA,0.145
8,ACGCCGCG,0.302
9,GAACGTCA,0.442
10,TACGTACA,0.336
11,GGAGAATA,0.103
12,CTAGTCAA,-0.127
13,GCACGTCC,-0.0855
14,CTAGTGCC,-0.125
15,CGCCAGCC,-0.193
16,CGTCAATA,0.349
17,ATCAATGA,0.35
18,ATGACAAG,0.134
19,TAACGTGA,0.284
20,GTCACTGA,0.281
21,CAATATAA,0.312
22,ATACGCAA,0.283
23,CGTTATGA,0.0852
24,ATTATGCG,0.217
25,TGACGTAA,0.499

row,Sequence,PBM E-score
1,GCACCAGC,-0.176
2,AGCTACTC,-0.274
3,CCATGACC,0.0749
4,CATTCGTC,0.148
5,CGGAGATC,-0.205
6,CATATGAG,0.0643
7,GAAGCTGC,-0.117
8,GCCGCACC,0.226
9,AACTGAGC,-0.152
10,AACCGTCA,0.174
11,CAATTACA,0.223
12,ATAATGTA,0.203
13,ACGCGGCT,0.248
14,CAGTGACA,0.248
15,TCATGACA,0.392
16,CTAGTTCC,0.0382
17,TAACAAAA,0.353
18,AGAGAAAC,0.0803
19,GCCGCGGA,0.0146
20,TCCATAAA,0.123
21,ATTGGCAG,-0.165
22,GCGACGTA,0.219
23,ACACGTCG,-0.0793
24,TAATGAGA,0.0949
25,AAATAATG,0.312

row,Sequence,PBM E-score
1,ACAGGGGA,-0.218
2,ATGACGGC,0.365
3,AGAGCTCA,-0.192
4,AGATTCAC,-0.122
5,CATGCCCC,-0.109
6,ATACGTCA,0.494
7,ACGACGCG,0.127
8,GGTGGAGA,-0.338
9,ACCCTTCG,-0.0964
10,GCAGTAAC,-0.065
11,GAGACCCC,-0.279
12,CTACGGCA,0.283
13,AAGAGGAC,-0.249
14,ACATTGCA,-0.0281
15,ATTAAGAC,-0.0411
16,AGTTGATA,0.103
17,CGGATGAC,0.321
18,CATCAAGG,-0.0962
19,TGACATAA,0.477
20,CAATTGTC,0.0392
21,ATGTCAAA,0.237
22,TCAACCCA,-0.0214
23,ACTATATG,0.0805
24,CGCACGGC,0.375
25,ATCCCAGG,-0.234

row,Sequence,PBM E-score
1,CGGAGAAA,-0.0341
2,GGACAAAA,0.106
3,CATGATCA,0.231
4,TACGTAGA,0.224
5,TACGTCTA,0.188
6,CGAGCTCA,-0.0803
7,CGGTGACA,0.266
8,CGACGTAC,0.139
9,GATAGCGC,-0.152
10,ACGGCATA,0.245
11,AAATGAAA,0.322
12,TCTCGTAA,0.305
13,ACTTTAAT,0.107
14,TCGACACA,0.108
15,CACACAAA,0.165
16,GGACGCAA,0.0196
17,GCTTCGAA,-0.0925
18,CCCTGAGA,-0.247
19,GGGTCACC,-0.153
20,AAAATTAG,0.159
21,CTGATATA,0.179
22,GACGCATC,0.0635
23,AGACGTTA,0.0355
24,ATGACCTC,0.349
25,ATATATAA,0.324

row,Sequence,PBM E-score
1,CAAACTAG,-0.195
2,GATCACTA,0.0963
3,GTTTATTA,0.164
4,AACGCCGG,-0.138
5,TGACGCAA,0.489
6,AATACGCA,0.124
7,ATGGCGTG,0.113
8,CTGATGAA,0.0772
9,TAATATTA,0.391
10,AAACGGCC,0.084
11,CTACGCAA,0.119
12,CAGATACG,0.0888
13,AGGGGCTG,-0.271
14,ATACGTCC,0.061
15,GGTCAACA,-0.0567
16,CGGATGAA,0.127
17,AGACGCAT,-0.0757
18,CTCATTAC,0.25
19,GTCATCAA,0.385
20,CGCATCCG,-0.0682
21,AACGGCAG,0.134
22,CCGGGTTA,-0.281
23,AATATATA,0.239
24,AGTGACGC,0.438
25,ATTGCGTA,0.415

row,Sequence,PBM E-score
1,ACAACCAC,0.133
2,TCCTCCGA,-0.395
3,CCGTACCG,-0.0599
4,TACGTAAA,0.42
5,CGACATCG,-0.122
6,ACGCCGTG,0.383
7,AACAATAA,0.204
8,GCAGTGAC,0.17
9,ACATCATG,0.409
10,ATGTCAAG,0.235
11,GCATGACA,0.288
12,AGTCAATC,0.0291
13,ATAACGTC,0.38
14,AGGTATAC,0.0822
15,TGATATAA,0.323
16,ACTTAGCA,-0.0634
17,CCCAGGGC,-0.337
18,GTAAATAA,0.176
19,CGGTCGTA,-0.304
20,GCCGTGCC,0.308
21,CATCTATA,0.162
22,TCCGACGA,-0.0151
23,GAATATTA,0.188
24,AAGGTTGG,0.0155
25,AAGTAAAA,0.148

row,Sequence,PBM E-score
1,ACTGATGA,0.173
2,AATAAACG,0.157
3,CGTCTATA,-0.0233
4,TAATGTCA,0.356
5,ACAATGAG,-0.0976
6,GTTGCCCA,-0.135
7,CGATTACA,0.13
8,TTACGAAA,0.284
9,CATTCCCG,0.0388
10,ACGCTCAT,0.114
11,GAGTTTGC,-0.0936
12,CACAGTGC,-0.024
13,CGCCGTGC,0.344
14,ATTTTACC,0.264
15,AGTCACAC,0.00702
16,AGTATGAC,0.354
17,CCCCTACG,-0.298
18,GATGATAA,0.257
19,ACGGCACT,0.352
20,AGTCATTA,0.0194
21,AGTTCCCG,-0.205
22,ATCATTGA,0.306
23,ATTAGGTA,0.261
24,TTCACAAA,0.0753
25,AATGTCGT,0.195

row,Sequence,PBM E-score
1,CCGTAAAC,0.0456
2,CACTTACG,0.351
3,GTCGCCCA,-0.192
4,CGCGGCGA,0.27
5,AATATGTA,0.211
6,GATGACAA,0.333
7,CAGGGAAG,-0.244
8,TGCATCAA,0.154
9,GTCATACA,0.317
10,CAACGGCA,0.094
11,ACTCAAGT,-0.053
12,GAACGTTA,-0.124
13,ATCACGTA,0.344
14,AAAAGTGG,0.112
15,CCGGCATA,-0.15
16,CTTCTTCC,-0.212
17,CAAAGCTA,0.0247
18,ACGCTATC,0.093
19,TCAGCTGA,0.152
20,CAGACAAG,-0.14
21,CAAACCAG,-0.0964
22,AAGAGTGT,0.0413
23,CCACCGAC,-0.163
24,CCGATGAG,-0.087
25,TCACAGAA,0.133

row,Sequence,PBM E-score
1,CCATTGCC,0.0353
2,ACATATTA,0.312
3,ATATAAAT,0.321
4,ATGAGGTG,0.174
5,CCTTACCC,-0.0626
6,CACGGCGC,0.357
7,TGCCATAA,0.00753
8,CGGCGTCA,0.34
9,CAATATTA,0.215
10,CTTTGTTC,0.126
11,CAACCTTA,0.0972
12,TATGATAA,0.251
13,CATGAGGG,-0.142
14,CCAAGGCC,-0.19
15,CACTGACA,0.08
16,ACGGCGGC,0.156
17,ATATTAAA,0.355
18,AACAAATA,0.242
19,CGCGCCGA,0.137
20,ACGCCCGT,-0.0034
21,ATCATGAC,0.446
22,ATGCCTCG,0.317
23,CGTACGTC,0.31
24,AGTGGAGC,-0.165
25,GGAAAACC,-0.0924

row,Sequence,PBM E-score
1,AGACAAAT,0.159
2,GCTTCCTA,-0.0171
3,AAAACCGA,0.0246
4,CATAAGAA,0.342
5,AGAGTCAT,-0.0245
6,CGGATAAG,-0.118
7,CAATTACG,0.346
8,GAGCCGCA,0.28
9,GCATTCGA,-0.00988
10,TCACGTGA,0.1
11,AACGTAAT,0.453
12,ATTCCAAA,0.118
13,GATAAGAA,0.291
14,CCAGACCG,-0.0843
15,AGGCGTGG,-0.196
16,CGGTGACC,0.115
17,GCGGTGCC,-0.0111
18,AAGGGACA,-0.141
19,TACCTACA,0.0531
20,AAGGAGAG,-0.258
21,CCTAATGC,-0.0866
22,ACAGCCCC,-0.228
23,AGGGTAGC,-0.17
24,AGCTATGA,0.101
25,ATAGATGG,-0.129

row,Sequence,PBM E-score
1,AGATGATC,0.0705
2,CTTAATAA,0.155
3,AGGTCAAG,-0.0961
4,ACGATGAC,0.387
5,ATATCAGC,-0.0588
6,GCGCCAAA,-0.042
7,ATACATAC,0.0814
8,AGACCTAC,-0.227
9,CCACACTA,0.149
10,CGTCATTA,0.477
11,AAAATTAC,0.257
12,CTTATGCC,0.0646
13,ATAATAAC,0.205
14,GTAATAAC,0.197
15,CCGTTGCG,0.0674
16,GGCGTCTA,0.0648
17,ACGTCAAT,0.455
18,ATCGTCAA,0.223
19,GGTCACTA,0.0296
20,ATGACGCG,0.463
21,AGTGACAA,0.169
22,CTGTCATA,0.186
23,AATCAGAA,0.00689
24,ACAATTAA,0.319
25,CACGTCTC,-0.097

row,Sequence,PBM E-score
1,AGCGCCGG,-0.102
2,TACTAATA,0.222
3,AGGCGCCA,0.0572
4,GGAAACCC,-0.147
5,GTAATTAA,0.188
6,GTCTAGAC,-0.0977
7,ACAGTGAA,0.146
8,AGATTACT,0.144
9,GCGGCGTA,0.23
10,ACGGCTCG,0.312
11,ACGAGTAA,0.141
12,GGTCAATA,0.0678
13,AATGTAAC,0.0559
14,CCGTAAGC,-0.0303
15,AGTCTCCC,-0.308
16,AGTCATAG,0.0637
17,AGATCATG,0.137
18,GTAATCAA,0.313
19,CATCACCA,0.372
20,ACCGGATA,-0.0988
21,GAGGTGAA,-0.0049
22,AAACAGGA,0.0722
23,GGTATGAC,0.191
24,AATAATTA,0.325
25,AACAATAT,0.37

row,Sequence,PBM E-score
1,ATGACCTG,0.0198
2,ATGCCGCA,0.353
3,GTACGTAC,0.0996
4,CTCGTCAA,0.0507
5,TTACGTAA,0.493
6,ATGTAATA,0.415
7,GCGCTCAA,-0.165
8,GCCATCAC,0.0711
9,CCAAGCCG,-0.182
10,CGGCTGGC,-0.28
11,ACTCATTC,0.103
12,CTCTATAC,-0.125
13,AAGATGAG,-0.0416
14,ATTACGAA,0.305
15,ATCCCGTG,0.0123
16,AAGGGAAT,0.112
17,GACTCGCC,-0.223
18,CCCATGAA,-0.00568
19,TCCCTCGA,-0.205
20,ATTGGTCG,0.069
21,GTTACGTA,0.46
22,ATGATATG,0.269
23,ACACACAG,0.107
24,ATATCATC,0.337
25,CATAATTC,0.203

row,Sequence,PBM E-score
1,GCTAACAC,-0.00396
2,AAGTCTTG,-0.0973
3,GGGCCTGA,-0.239
4,ATTGAGGG,-0.186
5,CCTATGAC,0.221
6,GTGTCACA,0.229
7,AGGTGACA,0.278
8,TAGCGAGA,-0.0782
9,CGCCATGC,0.0733
10,AGCTTTAA,0.127
11,CATCACTA,0.353
12,GATCATGC,-0.137
13,ATACGTAG,0.186
14,ATTACGCG,0.326
15,CATTGACG,0.358
16,AAGTACCC,-0.275
17,GAAGTGGA,-0.16
18,AGTACGTC,0.205
19,AATATAAA,0.331
20,ATATCATA,0.315
